# Test results: article PMC5836133, “The intracellular immune receptor Rx1 regulates the DNA-binding activity of a Golden2-like transcription factor”
# The full ranking holds about 16,000 sequences; the median of “e-score” is about -0.044, and the highest 2% start at about 0.38. What follows is part of a selection rich in the highest values, with near analogues and random picks from the rest.
# Biological target: T1, GST-NbGlk1(82-244) (Nicotiana benthamiana)
# T1 chain: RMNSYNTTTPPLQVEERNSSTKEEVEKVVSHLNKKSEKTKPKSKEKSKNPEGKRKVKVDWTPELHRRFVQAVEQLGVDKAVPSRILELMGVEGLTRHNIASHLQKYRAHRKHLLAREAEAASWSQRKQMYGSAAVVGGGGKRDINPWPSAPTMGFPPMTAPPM
# Experiment: protein-binding microarray; NbGlk1 is a Golden2-like transcription factor of Nicotiana benthamiana; high values mean tight binding
# Conditions: protein: recombinant; tags: GST (pTH6838); dsDNA, one strand shown
row,Sequence,binding signal [E-score]
1,ATCAGCGA,0.229 ± 0.0488
2,AATCCCGG,0.326 ± 0.0261
3,AAAGAATC,0.432 ± 0.00665
4,AAAATATT,0.3158 ± 0.000558
5,CAAATCCG,0.389 ± 0.00882
6,AATCTATC,0.366 ± 0.0334
7,ATCTGTTA,0.295 ± 0.102
8,ATTGCGAG,0.24 ± 0.0521
9,ATCTTGAC,0.272 ± 0.0538
10,ATTACAAA,0.302 ± 0.0597
11,AATCTTCT,0.41 ± 0.0267
12,AAGAATAT,0.331 ± 0.00702
13,AATTGAAA,0.226 ± 0.0522
14,ATCTCCAT,0.335 ± 0.0406
15,AAACAGAT,0.229 ± 0.0973
16,AATTTAAA,0.226 ± 0.0725
17,AAAGCGAT,0.215 ± 0.0733
18,ATCTCAAA,0.337 ± 0.00799
19,ACACAATC,0.39 ± 0.0203
20,AGAGATAT,0.391 ± 0.0365
21,AATGAGAT,0.312 ± 0.0605
22,AATCCACG,0.406 ± 0.0241
23,AATCACAG,0.3111 ± 0.000659
24,ACCGTATC,0.274 ± 0.0523
25,AGAGATTA,0.298 ± 0.025

row,Sequence,binding signal [E-score]
1,AATATTTA,0.216 ± 0.021
2,AATTTCGT,0.284 ± 0.0162
3,ATCCTCAG,0.231 ± 0.0659
4,AAAATCTG,0.478 ± 0.0028
5,CACGATTA,0.202 ± 0.0336
6,AATCTATA,0.402 ± 0.0321
7,AATCTAGA,0.452 ± 0.018
8,AGATTACC,0.459 ± 0.0174
9,AGATCGGG,0.239 ± 0.0369
10,ATAGCGTA,0.266 ± 0.0123
11,ATAAGGAT,0.22 ± 0.0746
12,ATCCGCAG,0.223 ± 0.00544
13,ATCTCGCA,0.324 ± 0.0204
14,AAAGATTG,0.335 ± 0.0169
15,AAATACGC,0.2039 ± 0.00167
16,ATCCGGAC,0.272 ± 0.0502
17,ATCCCCAA,0.276 ± 0.0488
18,ATTCTCCG,0.338 ± 0.0548
19,ATCATAGA,0.214 ± 0.00111
20,AACGGAAT,0.285 ± 0.0635
21,AAATCCTG,0.4223 ± 0.00332
22,AATCATAG,0.246 ± 0.0935
23,AGGATCTC,0.402 ± 0.0113
24,ATGGATTC,0.425 ± 0.0111
25,CAAGATTA,0.314 ± 0.00322

row,Sequence,binding signal [E-score]
1,AATCTTCG,0.404 ± 0.0151
2,AACACGAT,0.237 ± 0.0225
3,ATATCTAA,0.417 ± 0.0517
4,ACTGAATA,0.204 ± 0.00699
5,AATCCTCC,0.375 ± 0.00794
6,ACAATCCC,0.2757 ± 0.00233
7,CAAATACG,0.225 ± 0.0583
8,AAGGGGAT,0.203 ± 0.0242
9,ATATCGTA,0.364 ± 0.049
10,ACCAGATC,0.2 ± 0.124
11,AATCCCCA,0.346 ± 0.00463
12,AAAGGATT,0.372 ± 0.061
13,AGATCTTA,0.347 ± 0.0143
14,ATATCCCC,0.36 ± 0.0106
15,AATCCTAA,0.395 ± 0.0218
16,AATCACGT,0.304 ± 0.0574
17,AATCGAAG,0.285 ± 0.0157
18,ACTGGAAT,0.256 ± 0.0159
19,AATTATCC,0.204 ± 0.00884
20,ATCGTGCG,0.234 ± 0.00703
21,ATCCGGAA,0.332 ± 0.0273
22,AGCGAATC,0.4592 ± 0.00447
23,ATCGTGTA,0.262 ± 0.115
24,CAGATCGG,0.215 ± 0.0844
25,AAAGCAAT,0.27 ± 0.0827

row,Sequence,binding signal [E-score]
1,AATACGTG,0.216 ± 0.0545
2,ACGAATCT,0.403 ± 0.0288
3,ACAGATTG,0.359 ± 0.0598
4,ATCCGTTG,0.233 ± 0.0162
5,AATGAAAT,0.236 ± 0.00744
6,AGAATATC,0.4346 ± 0.00342
7,AAGATCGA,0.225 ± 0.00987
8,AGAATATA,0.267 ± 0.0326
9,CAGATTCA,0.293 ± 0.0151
10,AATCGGAT,0.357 ± 0.0422
11,AATCAGGC,0.2903 ± 0.0023
12,ATGGTAAT,0.305 ± 0.00923
13,ATTAAATC,0.217 ± 0.0673
14,ATTATAAG,0.253 ± 0.0219
15,AAGCAATC,0.386 ± 0.0251
16,ATAACGCA,0.2 ± 0.0382
17,ATCCTGGC,0.244 ± 0.119
18,AATCTGTC,0.391 ± 0.00978
19,CAGATTTC,0.4864 ± 0.00115
20,ATCCTCAT,0.212 ± 0.0808
21,AATCCAAT,0.408 ± 0.0114
22,AGATCCTA,0.314 ± 0.00874
23,ATCCTAAT,0.248 ± 0.0062
24,AACAATCT,0.244 ± 0.0358
25,ATATCCAT,0.43 ± 0.00596

row,Sequence,binding signal [E-score]
1,AAGATCAT,0.214 ± 0.0212
2,ACAGTATA,0.203 ± 0.12
3,AGTGCGAT,0.313 ± 0.00866
4,ATCCGCCG,0.216 ± 0.0636
5,AGATCCGG,0.291 ± 0.0113
6,AATATTGG,0.202 ± 0.105
7,AGAATTAC,0.23 ± 0.0195
8,AAATCAGA,0.315 ± 0.029
9,AATCCCAA,0.367 ± 0.00919
10,AACAGATC,0.305 ± 0.0266
11,AAGATTTA,0.333 ± 0.0668
12,AACGGATC,0.25 ± 0.015
13,AGATCTGA,0.332 ± 0.0671
14,AATATATG,0.252 ± 0.0059
15,ACAAATCC,0.337 ± 0.0192
16,AATCAAAC,0.25 ± 0.0482
17,AATCACGA,0.339 ± 0.0266
18,CAGATCCG,0.266 ± 0.0152
19,AATGCAAT,0.303 ± 0.0228
20,ATCCCCGC,0.2 ± 0.0376
21,ATTCCGCG,0.256 ± 0.00946
22,AGATTCTA,0.4515 ± 0.00133
23,AAGATTTG,0.3926 ± 0.000402
24,AGTGATAT,0.298 ± 0.0207
25,ATCGAGAT,0.327 ± 0.0101

row,Sequence,binding signal [E-score]
1,ATGATTTC,0.387 ± 0.0129
2,ATATTGCC,0.249 ± 0.0822
3,AATCCGCA,0.395 ± 0.0273
4,ACTGCGAT,0.208 ± 0.0497
5,ATATCCGA,0.4021 ± 0.00123
6,AACAGAAT,0.301 ± 0.106
7,AAATCACC,0.333 ± 0.00843
8,AGTTGGAT,0.269 ± 0.0791
9,ATTCCTAG,0.202 ± 0.0268
10,ATATCAAT,0.281 ± 0.00703
11,ATCGGGAA,0.276 ± 0.0291
12,AATCTCTA,0.3774 ± 0.00278
13,AATCCGTG,0.322 ± 0.0593
14,ATCGCCAA,0.206 ± 0.00895
15,ATCATATC,0.329 ± 0.0297
16,ATCGCTTC,0.206 ± 0.0242
17,CAATCGGA,0.227 ± 0.013
18,ATAATCTA,0.334 ± 0.0306
19,ATCTCCAA,0.342 ± 0.0598
20,AGATTTGC,0.4695 ± 0.00449
21,ATCGTAAA,0.239 ± 0.0266
22,ATCCGGCA,0.253 ± 0.0503
23,AACGCGAT,0.341 ± 0.0519
24,ATCTTTTA,0.259 ± 0.0767
25,ATCCGCGC,0.215 ± 0.0363

row,Sequence,binding signal [E-score]
1,ACGAAATC,0.477 ± 0.0103
2,AGAATTTC,0.267 ± 0.0165
3,ATCTATGG,0.205 ± 0.011
4,AGATTATA,0.31 ± 0.0066
5,ATCATGAT,0.205 ± 0.00494
6,ACAAGAAT,0.273 ± 0.0228
7,ATAATCTG,0.356 ± 0.0112
8,CAATCTCA,0.329 ± 0.0291
9,AAATTTAT,0.22 ± 0.0544
10,CAAATCTC,0.426 ± 0.0426
11,AAATCAAT,0.31 ± 0.0292
12,AGATTCCG,0.4631 ± 0.000925
13,ATAATCAC,0.214 ± 0.0373
14,AAATCCTC,0.414 ± 0.051
15,ATCTCCCC,0.301 ± 0.0229
16,ATATTCTC,0.402 ± 0.0347
17,AATCCCTC,0.293 ± 0.0225
18,AATATTCC,0.341 ± 0.0191
19,ATCGGTAA,0.201 ± 0.0464
20,AAGATCCG,0.332 ± 0.0135
21,AATCGGCA,0.245 ± 0.0624
22,ATCTTATA,0.342 ± 0.00345
